Results filed as inconclusive are left out. The source made the active and inactive calls. Calls come from the whole dose curve; as a rule, active = well fitted curve in the direction sought with a large enough effect; inconclusive = small, poorly fitted or top-dose-only effect, or another doubt; inactive = no such curve, though single readings can be large; an effect the other way counts as inactive or inconclusive.
How the values were obtained:
C33A = test: Primary qHTS to identify gynecologic anti-cancer compounds using libraries of approved drugs and bioactive compounds (AID 1345084); details: Gynecologic cancer cell panel viability, ATPlite luminescence, 48 h; series mostly up to 57.5 µM; note: nearly all actives have a fitted effect of over 55% in size
Procedure, shortened: (§1)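 Cells, 1,000 per well, plated 16 h, then exposed 48 h at 37 C to compounds. Viability by ATPlite luminescence after 15 min at room temperature.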

CAOV3 = test: as above; details: Gynecologic cancer cell panel viability, ATPlite luminescence, 48 h; series mostly up to 57.5 µM
Procedure, shortened: as §1

CASKI = test: as above; details: Gynecologic cancer cell panel viability, ATPlite luminescence, 48 h; series mostly up to 57.5 µM
Procedure, shortened: as §1

Es-2 = test: as above; details: Gynecologic cancer cell panel viability, ATPlite luminescence, 48 h; series mostly up to 57.5 µM
Procedure, shortened: as §1

HeLa = test: as above; details: Gynecologic cancer cell panel viability, ATPlite luminescence, 48 h; series mostly up to 57.5 µM
Procedure, shortened: as §1

Hek293T = test: as above; details: Gynecologic cancer cell panel viability, ATPlite luminescence, 48 h, control line for the selectivity index; series mostly up to 57.5 µM
Procedure, shortened: as §1

JEG-3 = test: as above; details: Gynecologic cancer cell panel viability, ATPlite luminescence, 48 h; series mostly up to 57.5 µM
Procedure, shortened: as §1

OV90 = test: as above; details: Gynecologic cancer cell panel viability, ATPlite luminescence, 48 h; series mostly up to 57.5 µM
Procedure, shortened: as §1

PA-1 = test: as above; details: Gynecologic cancer cell panel viability, ATPlite luminescence, 48 h; series mostly up to 57.5 µM
Procedure, shortened: as §1

Tov-21-G = test: as above; details: Gynecologic cancer cell panel viability, ATPlite luminescence, 48 h; series mostly up to 57.5 µM
Procedure, shortened: as §1

Tov112D = test: as above; details: Gynecologic cancer cell panel viability, ATPlite luminescence, 48 h; series mostly up to 57.5 µM
Procedure, shortened: as §1

[1] = qHTS assay to identify inhibitors of the type 1 interferon - major histocompatibility complex class I in skeletal muscle: Counter screen cell viability and HiBit confirmation (AID 1347412); details: iHSKM muscle cells + IFN-b, HiBiT or CellTiter-Glo, 24 h; for activity change, negative = inhibition: at 45.9 µM (top of the series); note: potency is the fitted concentration of half-maximal effect; for all read-outs here: nearly all actives have a fitted effect of over 60% in size
Procedure, shortened: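 CRISPR HLA-B*08:01-HiBit immortalized human myoblasts (C25cl48) stimulated with 4 ng/ml IFN-beta and compounds (12-point 1:3, top 46 uM final) for 24 h at 37 C. Duplicate plates read by HiBit lytic luminescence or CellTiter Glo ATP.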

SKOV3 = test: Primary qHTS to identify gynecologic anti-cancer compounds using libraries of approved drugs and bioactive compounds (AID 1345084); details: Gynecologic cancer cell panel viability, ATPlite luminescence, 48 h; series mostly up to 57.5 µM; note: nearly all actives have a fitted effect of over 55% in size
Procedure, shortened: as §1
% is set by controls: 0 for no effect and ±100 for the full control effect.

Cc1cccc(CC(=O)N2CCc3c2ccc(-c2cn(C)c4ncnc(N)c24)c3F)n1
inactive: Potency (C33A) | Potency (CAOV3) | Potency (CASKI) | Potency (Es-2) | Potency (HeLa) | Potency (Hek293T) | Potency (JEG-3) | Potency (OV90) | Potency (PA-1) | Potency (Tov-21-G) | Potency (Tov112D)

OC1(CN2CCC(COc3noc4cccc(O[C@@H]5CCOC5)c34)CC2)CCOCC1
inactive: Potency (C33A) | Potency (CAOV3) | Potency (CASKI) | Potency (Es-2) | Potency (HeLa) | Potency (Hek293T) | Potency (JEG-3) | Potency (OV90) | Potency (PA-1) | Potency (Tov-21-G) | Potency (Tov112D)

CCOC(=O)CCNc1cc(N2CCc3ccccc3CC2)nc(-c2cccnc2)n1
inactive: Potency (C33A) | Potency (CAOV3) | Potency (CASKI) | Potency (Es-2) | Potency (HeLa) | Potency (Hek293T) | Potency (JEG-3) | Potency (OV90) | Potency (PA-1) | Potency (Tov-21-G) | Potency (Tov112D)

COc1ccc(C2(N(C)C(=O)c3ccc(NC(=O)c4ccco4)cc3)CCOCC2)cc1
inactive: Potency (C33A) | Potency (CAOV3) | Potency (CASKI) | Potency (Es-2) | Potency (HeLa) | Potency (Hek293T) | Potency (JEG-3) | Potency (OV90) | Potency (PA-1) | Potency (Tov-21-G) | Potency (Tov112D)

C=C1C(=O)O[C@@H]2C[C@]3(C)[C@@H](CCC(C)O)[C@@H]3C[C@H]12 (some centres not stated)
inactive: Potency (C33A) | Potency (CAOV3) | Potency (CASKI) | Potency (Es-2) | Potency (HeLa) | Potency (Hek293T) | Potency (JEG-3) | Potency (OV90) | Potency (PA-1) | Potency (Tov112D)

C/C(=C/C=C\C=C\Cc1cnco1)[C@@H](O)C(C)(C)C(N)=O
inactive: Potency (C33A) | Potency (CAOV3) | Potency (CASKI) | Potency (Es-2) | Potency (HeLa) | Potency (Hek293T) | Potency (JEG-3) | Potency (OV90) | Potency (PA-1) | Potency (Tov-21-G) | Potency (Tov112D)

Cc1[nH]c2ccccc2c1CCNCc1ccc(/C=C/C(=O)NO)cc1
inactive: activity change, negative = inhibition ([1]; Viability) -25.2%
active: Potency ([1]; HiBiT) 62.5 nM

OC(c1ccc(-c2ccc(CN3CCN(Cc4ccncc4)CC3)cc2)c(F)c1)(C(F)(F)F)C(F)(F)F
inactive: activity change, negative = inhibition ([1]; HiBiT) -18.6% | activity change, negative = inhibition ([1]; Viability) -8.6%

COc1ccc2nc(-c3cc(OC)c(OC)c(OC)c3)cc(C(=O)NCC(=O)Nc3ccc(C(C)=O)cc3)c2c1
inactive: Potency (C33A) | Potency (CAOV3) | Potency (CASKI) | Potency (Es-2) | Potency (HeLa) | Potency (Hek293T) | Potency (OV90)

O=C(Nc1ccc(CN2CCOCC2)cc1)c1ccc(-c2cccc(Cl)c2)o1
inactive: Potency (C33A) | Potency (CAOV3) | Potency (CASKI) | Potency (Es-2) | Potency (HeLa) | Potency (Hek293T) | Potency (JEG-3) | Potency (Tov-21-G) | Potency (Tov112D)

C=CC(C)(C)C12CC3C(=O)N4C(CC5(C(C)(C)C=C)c6ccccc6NC45)C(=O)N3C1Nc1ccccc12 (configuration not stated)
inactive: Potency (C33A) | Potency (CAOV3) | Potency (CASKI) | Potency (Es-2) | Potency (HeLa) | Potency (Hek293T) | Potency (OV90) | Potency (PA-1) | Potency (SKOV3) | Potency (Tov-21-G) | Potency (Tov112D)

Cc1ccc(S(=O)(=O)N2CCC[C@H]2c2ccc(F)cc2)cc1
inactive: Potency (C33A) | Potency (CAOV3) | Potency (CASKI) | Potency (Es-2) | Potency (HeLa) | Potency (Hek293T) | Potency (JEG-3) | Potency (PA-1) | Potency (SKOV3) | Potency (Tov-21-G) | Potency (Tov112D)

CN(C)C(CCOc1cccc2ccccc12)c1ccccc1 (configuration not stated)
inactive: Potency (C33A) | Potency (CAOV3) | Potency (CASKI) | Potency (Es-2) | Potency (HeLa) | Potency (Hek293T) | Potency (JEG-3) | Potency (PA-1) | Potency (Tov-21-G) | Potency (Tov112D)

CCNC1(C(N)=O)CN(c2nc(C)nc3c(-c4ccc(Cl)cc4)c(-c4ccccc4Cl)nn23)C1
inactive: Potency (C33A) | Potency (CAOV3) | Potency (CASKI) | Potency (Es-2) | Potency (HeLa) | Potency (Hek293T) | Potency (JEG-3) | Potency (PA-1) | Potency (SKOV3) | Potency (Tov-21-G) | Potency (Tov112D)

COc1cc(/C=N\NC(=O)c2ccc3c(c2)OCO3)ccc1OCc1ccccc1
inactive: Potency (C33A) | Potency (CAOV3) | Potency (CASKI) | Potency (Es-2) | Potency (HeLa) | Potency (Hek293T) | Potency (JEG-3) | Potency (Tov-21-G) | Potency (Tov112D)

C[C@@H]1O[C@@H](O[C@H]2[C@H](O[C@H]3CC[C@@]4(C)C(CC[C@]5(C)C4C=C[C@]46OC[C@@]7(CCC(C)(C)C[C@H]74)[C@@H](O[C@@H]4O[C@@H](C)[C@H](O)[C@@H](O)[C@H]4O)C[C@]65C)[C@]3(C)CO)O[C@H](CO)[C@@H](O)[C@@H]2O[C@@H]2O[C@H](CO)[C@@H](O)[C@H](O)[C@H]2O)[C@H](O)[C@H](O)[C@H]1O (some centres not stated)
inactive: activity change, negative = cytotoxicity (C33A) -27.7% [at 11.6 µM] | activity change, negative = cytotoxicity (CAOV3) 9.8% [at 11.6 µM] | activity change, negative = cytotoxicity (CASKI) -9.63% [at 11.6 µM] | activity change, negative = cytotoxicity (Es-2) -13.3% [at 11.6 µM] | activity change, negative = cytotoxicity (HeLa) 21.7% [at 11.6 µM] | activity change, negative = cytotoxicity (Hek293T) -8.24% [at 11.6 µM] | activity change, negative = cytotoxicity (JEG-3) -15.7% [at 11.6 µM] | activity change, negative = cytotoxicity (PA-1) 2.51% [at 11.6 µM] | activity change, negative = cytotoxicity (SKOV3) -8.52% [at 11.6 µM] | activity change, negative = cytotoxicity (Tov-21-G) -2.59% [at 11.6 µM] | activity change, negative = cytotoxicity (Tov112D) -0.84% [at 11.6 µM]

C=C1C(=O)OC2CC(C)C(CCC(C)O)=CCC12 (configuration not stated)
inactive: Potency (C33A) | Potency (CAOV3) | Potency (CASKI) | Potency (Es-2) | Potency (HeLa) | Potency (Hek293T) | Potency (OV90) | Potency (PA-1) | Potency (Tov-21-G) | Potency (Tov112D)

CO[C@H]1C[C@@H]2CC[C@@H](C)[C@@](O)(O2)C(=O)C(=O)N2CCCC[C@H]2C(=O)O[C@H]([C@@H](C)C[C@@H]2CC[C@@H](O)[C@H](OC)C2)CC(=O)[C@H](C)/C=C(\C)[C@@H](O)[C@@H](OC)C(=O)[C@H](C)C[C@H](C)/C=C/C=C/C=C/1C
inactive: Potency (C33A) | Potency (CAOV3) | Potency (CASKI) | Potency (Es-2) | Potency (HeLa) | Potency (Hek293T) | Potency (JEG-3) | Potency (SKOV3) | Potency (Tov112D)

CCc1cccc(CC)c1-n1c(C=C(C)C)c(C(=O)N2CCNCC2)cc(-c2nc(-c3ccc(C(F)(F)F)cc3)cs2)c1=O
inactive: Potency (C33A) | Potency (CAOV3) | Potency (CASKI) | Potency (Es-2) | Potency (HeLa) | Potency (Hek293T) | Potency (JEG-3) | Potency (PA-1) | Potency (Tov-21-G) | Potency (Tov112D)

C[C@H]1CO[C@@H]2Cn3cc(C(=O)NCc4ccc(F)cc4F)c(=O)c(O)c3C(=O)N12
inactive: Potency (C33A) | Potency (CAOV3) | Potency (CASKI) | Potency (Es-2) | Potency (HeLa) | Potency (Hek293T) | Potency (OV90) | Potency (PA-1) | Potency (SKOV3) | Potency (Tov112D)
